Data published in PubChem BioAssay (NCI).
About 79,000 compounds went through this panel and 15% of them were active in at least one assay; those are over-represented in the sample as a whole. Activity calls are given as the source filed them. Cut-off read from the data, not from the text of the source: active = growth inhibition above about 70%; inactive = the rest.

Columns and labels:
[1] = NCI Yeast Anticancer Drug Screen. Data for the rad52 strain (AID 147);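 note: 0% = growth of vehicle-treated control cultures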; settings: S. cerevisiae rad52 mutant growth inhibition, active compounds read high
Procedure, shortened: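 DNA repair-defective yeast; compound exposure; growth scored against vehicle controls.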

[2] = NCI Yeast Anticancer Drug Screen. Data for the wt1 strain (AID 149);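 note: 0% = growth of vehicle-treated wt1 cultures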; settings: S. cerevisiae wt1 strain (SPY 50644) growth inhibition, active compounds read high
Procedure, shortened: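 Using yeast strain wt1, compound-induced growth inhibition was determined against vehicle-treated cultures.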

[3] = NCI Yeast Anticancer Drug Screen. Data for the rad50EPP+ strain (AID 151);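 note: 0% = growth of vehicle-treated control cultures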; settings: S. cerevisiae rad50 mutant strain, active compounds read high
Procedure, shortened: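 rad50EPP+ yeast treated with test compounds. Readout: growth vs vehicle control.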

[4] = NCI Yeast Anticancer Drug Screen. Data for the rad50 strain (AID 155);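 note: 0% = growth of vehicle-only cultures of the same strain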; settings: S. cerevisiae rad50 strain growth inhibition, active compounds read high
Procedure, shortened: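 Relative growth inhibition (compound vs vehicle) was measured in yeast with a defined repair-gene alteration.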

[5] = NCI Yeast Anticancer Drug Screen. Data for the mec2-1 strain (AID 157); settings: S. cerevisiae mec2-1 strain, active compounds read high
Procedure, shortened: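 Growth inhibition is read against vehicle-treated controls after compound exposure of the mec2-1 yeast strain, which is defective in DNA damage repair or cell cycle control.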

[6] = NCI Yeast Anticancer Drug Screen. Data for the rad14 strain (AID 159);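 note: 0% = growth of vehicle-treated control cultures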; settings: S. cerevisiae rad14 strain growth inhibition, active compounds read high
Procedure, shortened: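 Screen for anticancer potential: a yeast strain altered in DNA damage repair is grown with compound, and reduced growth is quantified against vehicle controls.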

[7] = NCI Yeast Anticancer Drug Screen. Data for the sgs1 mgt1 strain (AID 161);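 note: 0% = growth of cultures given vehicle only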; settings: S. cerevisiae sgs1 mgt1 strain, active compounds read high
Procedure, shortened: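 Yeast cells carrying a defined DNA-repair defect were exposed to test compounds. Growth inhibition was measured relative to vehicle-treated controls.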

[8] = NCI Yeast Anticancer Drug Screen. Data for the CLN2oe strain (AID 163);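 note: 0% = growth of vehicle-only control cultures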; settings: S. cerevisiae CLN2oe strain, active compounds read high
Procedure, shortened: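 Compound-treated yeast; growth vs vehicle ctrl = % inhibition. Genetically altered strain (cell-cycle control).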

[9] = NCI Yeast Anticancer Drug Screen. Data for the cln2 rad14 strain (AID 165);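 note: 0% = growth equal to vehicle treated cultures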; settings: S. cerevisiae cln2 rad14 strain, active compounds read high
Procedure, shortened: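 Growth inhibition, relative to vehicle-treated controls, is the read-out. The test organism is a yeast strain with defined genetic alterations, cln2 rad14.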

[10] = NCI Yeast Anticancer Drug Screen. Data for the bub3 strain (AID 167); settings: S. cerevisiae bub3 mutant strain, active compounds read high
Procedure, shortened: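 Screening used yeast with an engineered genetic alteration affecting cell cycle control. Compound-exposed cultures were compared with vehicle cultures, and reduced growth was taken as inhibition.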

[11] = NCI Yeast Anticancer Drug Screen. Data for the wt2 strain (AID 169);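 note: 0% = growth of vehicle-treated yeast cultures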; settings: S. cerevisiae wt2 strain growth inhibition, active compounds read high
Procedure, shortened: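 Compound exposure of yeast; growth compared with vehicle controls; inhibition reported.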

[12] = NCI Yeast Anticancer Drug Screen. Data for the mlh1 strain (AID 171);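 note: 0% = growth of vehicle-treated control cultures of the same strain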; settings: S. cerevisiae mlh1 strain growth inhibition, active compounds read high
Procedure, shortened: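 Compounds are applied to a genetically altered yeast strain, and its growth is compared with that of vehicle-treated cultures to give percent inhibition.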

[13] = NCI Yeast Anticancer Drug Screen. Data for the sgs1 strain (AID 173);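 note: 0% = growth of vehicle-only control cultures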; settings: S. cerevisiae sgs1 mutant, active compounds read high
Procedure, shortened: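 Compounds applied to genetically altered yeast; growth compared with vehicle-treated cultures to give % inhibition.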

[14] = NCI Yeast Anticancer Drug Screen. Data for the mlh1 rad18 strain (AID 175); settings: S. cerevisiae mlh1 rad18 strain growth inhibition, active compounds read high
Procedure, shortened: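 Cells of a genetically altered yeast strain, deficient in DNA damage repair, were treated with compound. Their growth was then compared with that of vehicle-treated cultures to give inhibition.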

[15] = NCI Yeast Anticancer Drug Screen. Data for the rad18 strain (AID 177); settings: S. cerevisiae rad18 mutant growth inhibition, active compounds read high
Procedure, shortened: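 Compounds are applied to a repair-deficient yeast strain, and growth is compared with that of vehicle-treated cultures to give percent inhibition.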

[16] = NCI Yeast Anticancer Drug Screen. Data for the mgt1 strain (AID 153); settings: S. cerevisiae mgt1 mutant growth inhibition, active compounds read high
Procedure, shortened: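 Growth inhibition relative to vehicle controls was scored for the mgt1 yeast strain after compound exposure.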

[17] = at 5.0 µM (retest, dose inferred, filed as 0.5)
[18] = at 50.0 µM (retest, dose inferred, filed as 5.0)

Measured: growth inhibition

Cc1c([N+](=O)[O-])oc2ccc3ccccc3c12
active: [1]; at 11.0 µM 86% | [1]; at 33.0 µM 94% | [1]; at 100.0 µM 92% | [3]; at 11.0 µM 79% | [3]; at 33.0 µM 91% | [3]; at 100.0 µM 88% | [4]; [17] 70% | [4]; at 33.0 µM 88% | [4]; [18] 90% | [4]; at 50.0 µM 87% | [4]; at 100.0 µM 92% | [5]; [18] 90% | [5]; at 50.0 µM 94.8% | [5]; at 100.0 µM 91% | [6]; at 3.7 µM 84% | [6]; at 11.0 µM 86% | [6]; at 33.0 µM 96% | [6]; at 100.0 µM 93% | [7]; [17] 76% | [7]; [18] 92% | [7]; at 50.0 µM 84.4% | [9]; [17] 81% | [9]; [18] 96% | [9]; at 50.0 µM 97% | [13]; at 11.0 µM 78% | [13]; at 33.0 µM 86% | [13]; at 100.0 µM 89% | [14]; [17] 82% | [14]; [18] 94% | [14]; at 50.0 µM 95.3% | [15]; at 1.2 µM 95% | [15]; at 3.7 µM 96% | [15]; at 11.0 µM 96% | [15]; at 33.0 µM 95% | [15]; at 100.0 µM 94%
inactive: [1]; at 1.2 µM 23% | [1]; at 3.7 µM 50% | [2]; at 1.2 µM 2% | [2]; at 3.7 µM 2% | [2]; at 11.0 µM 4% | [2]; at 33.0 µM 11% | [2]; at 100.0 µM 21% | [3]; at 1.2 µM 26% | [3]; at 3.7 µM 50% | [4]; at 1.2 µM 26% | [4]; at 3.7 µM 48% | [4]; at 11.0 µM 69% | [5]; at 1.2 µM 6% | [5]; at 3.7 µM 6% | [5]; [17] 18% | [5]; at 11.0 µM 21% | [5]; at 33.0 µM 51% | [6]; at 1.2 µM 43% | [8]; at 1.2 µM -6% | [8]; at 3.7 µM -8% | [8]; at 11.0 µM -6% | [8]; at 33.0 µM 3% | [8]; at 100.0 µM 6% | [10]; at 1.2 µM -11% | [10]; at 3.7 µM -17% | [10]; [17] -66% | [10]; at 11.0 µM -11% | [10]; at 33.0 µM -18% | [10]; [18] -11% | [10]; at 50.0 µM 12.4% | [10]; at 100.0 µM 0% | [11]; at 1.2 µM 1% | [11]; at 3.7 µM 2% | [11]; at 11.0 µM 6% | [11]; at 33.0 µM 14% | [11]; at 100.0 µM 26% | [12]; at 1.2 µM -1% | [12]; at 3.7 µM 1% | [12]; at 11.0 µM -2% | [12]; at 33.0 µM 15% | [12]; at 100.0 µM 35% | [13]; at 1.2 µM 49% | [13]; at 3.7 µM 69%

O=C(O)C1C2CCC(C2)C1c1ccccc1 (stereo unspecified)
inactive: [1]; at 1.2 µM -1% | [1]; at 3.7 µM -3% | [1]; at 11.0 µM -6% | [1]; at 33.0 µM -3% | [1]; at 100.0 µM 20% | [2]; at 1.2 µM -1% | [2]; at 3.7 µM -2% | [2]; at 11.0 µM -4% | [2]; at 33.0 µM -1% | [2]; at 100.0 µM 26% | [3]; at 1.2 µM -1% | [3]; at 3.7 µM -2% | [3]; at 11.0 µM -2% | [3]; at 33.0 µM -2% | [3]; at 100.0 µM -3% | [16]; at 1.2 µM -1% | [16]; at 3.7 µM -1% | [16]; at 11.0 µM -4% | [16]; at 33.0 µM -5% | [16]; at 100.0 µM 31% | [4]; at 1.2 µM -10% | [4]; at 3.7 µM -51% | [4]; [17] -2% | [4]; at 11.0 µM 2% | [4]; at 33.0 µM -3% | [4]; [18] 10% | [4]; at 50.0 µM 19.4% | [4]; at 100.0 µM 34% | [5]; at 1.2 µM -1% | [5]; at 3.7 µM -4% | [5]; [17] -8% | [5]; at 11.0 µM -7% | [5]; at 33.0 µM -1% | [5]; [18] 8% | [5]; at 50.0 µM 14.4% | [5]; at 100.0 µM 31% | [7]; [17] -2% | [7]; [18] 8% | [7]; at 50.0 µM 10.2% | [8]; at 1.2 µM -7% | [8]; at 3.7 µM -10% | [8]; at 11.0 µM -6% | [8]; at 33.0 µM -1% | [8]; at 100.0 µM 18% | [9]; [17] -6% | [9]; [18] 8% | [9]; at 50.0 µM 11% | [10]; at 1.2 µM -1% | [10]; at 3.7 µM 11% | [10]; [17] 29% | [10]; at 11.0 µM 36% | [11]; at 1.2 µM -1% | [11]; at 3.7 µM 7% | [11]; at 11.0 µM -3% | [11]; at 33.0 µM 0% | [11]; at 100.0 µM 37% | [12]; at 1.2 µM -2% | [12]; at 3.7 µM -2% | [12]; at 11.0 µM -1% | [12]; at 33.0 µM -2% | [12]; at 100.0 µM 31% | [13]; at 1.2 µM -2% | [13]; at 3.7 µM 0% | [13]; at 11.0 µM 3% | [13]; at 33.0 µM 15% | [13]; at 100.0 µM 66% | [14]; [17] -1% | [14]; [18] 6% | [14]; at 50.0 µM 20.1% | [15]; at 1.2 µM 0% | [15]; at 3.7 µM -1% | [15]; at 11.0 µM -5% | [15]; at 33.0 µM 1% | [15]; at 100.0 µM 47%
active: [10]; at 33.0 µM 77% | [10]; [18] 90% | [10]; at 50.0 µM 95% | [10]; at 100.0 µM 94%
